Source: PubChem BioAssay (NCI)
About 83,000 compounds went through this panel and 20% of them were active in at least one assay; those are over-represented in the sample as a whole.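 For each line, cells grew in 96-well plates with the test compound present at a single concentration for 48 hours.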 Active and inactive are the calls of the source. Rule for the calls: active = growth percent below 10; inactive = the rest.

Each molecule was assayed on TK-10 renal (assay: NCI-60 one-dose screen, 48 h (100 = growth as untreated, 0 = no growth, -100 = all killed)). Settings: 10 µM unless noted.
In the case of `O=C(Nc1ccc(O)cc1)C(Cl)(Cl)Cl`, the growth is reported as 106% (inactive).
In the case of `CCCOC(=O)N[C@H]1CCc2c(Br)c(OC)c(OC)c(OC)c2-c2ccc(SC)c(=O)cc21`, the growth is reported as 43% (inactive).
In the case of `CCOC(=O)[C@@H](C)C[C@H](Cc1ccccc1)NC(=O)c1csc([C@@H](C[C@H](C(C)C)N(C)C(=O)[C@@H](NC(=O)[C@H]2CCCCN2C)C(C)(C)CC)OC(C)=O)n1`, the growth is reported as 29.3% (inactive).
In the case of `CN1CC(CNC(=O)OCc2ccccc2)CC2c3cccc4c3c(cn4C)CC21` (configuration not stated), the growth is reported as 53.9% (inactive).
For `COc1ccc(NC([Se])=NC23CC4CC(CC(C4)C2)C3)cc1`, the growth was -40.9% (active).
With `ClCCN(CCCl)c1ccc(/C=N\N=C\c2ccc(N(CCCl)CCCl)cc2)cc1` the growth was 47.2% (inactive).
In the case of `C[C@@]12CC=C3c4nc(Nc5cccc(O)c5)sc4CC[C@]3(C)[C@H]1CC[C@]1(C)C(=O)CC[C@@H]21`, the growth is reported as 10.2% (inactive).
`O=[N+]([O-])/C=C\c1ccc(Cl)c(Cl)c1` was tested, and the growth was 82.7% (inactive).
With `CC(C)OC(=O)[C@H](C)NP(=O)(Oc1ccccc1)C1CCCN(O)C1=O` (some centres not stated) the growth was 99.5% (inactive).
With `COC(=O)CCC1=C(C)c2cc3[n-]c(cc4nc(cc5[n-]c(cc1n2)c(CCC(=O)OC)c5C)C=C4C)cc3C.[Cd+2]` the growth was 33.4% (inactive).
`C=CCn1cc(C=C2C(=O)N(C)C(=O)N(C)C2=O)c2ccccc21` was tested, and the growth was 120% (inactive).
In the case of `COC(=O)[C@@H](C)C[C@H](Cc1ccccc1)NC(=O)c1nc([C@@H](C[C@H](C(C)C)N(C)C(=O)[C@@H](NC(=O)[C@H]2C[C@H](O)CCN2C)C(C)C)OC(C)=O)sc1C(C)C`, the growth is reported as 27.5% (inactive).
For `N#CC1C(C#N)C2CCC1C1C2N1c1ccccc1` (configuration not stated), the growth was 106% (inactive).
`CC(C)(NC(=O)O[C@@H]1CN2CCC1CC2)c1csc(-c2ccc(F)cc2)n1` was tested, and the growth was 91.9% (inactive).
For `CCC(C)(C)[C@H](NC(=O)[C@H]1CCCCN1C)C(=O)N(C)[C@H](C[C@@H](OC(C)=O)c1nc(C(=O)N[C@@H](Cc2ccccc2)C[C@H](C)C(=O)O)cs1)C(C)C`, the growth was 35.1% (inactive).
In the case of `C[C@]12CCc3sc(-c4ccccc4O)nc3C1=CC[C@@H]1[C@@H]2CC[C@]2(C)C(=O)CC[C@@H]12`, the growth is reported as 104% (inactive).
With `CCOC(=O)N1CC1` the growth was 112% (inactive).
With `N#CC1(C#N)C(c2ccc(N(CCCl)CCCl)cc2)OC23CCCCC2C1(C#N)C(=N)O3` (configuration not stated) the growth was 91.9% (inactive).
`C=CCCCN=C=S` was tested, and the growth was 69.1% (inactive).
With `Cc1cccc(N2CCN(C(C)C#N)CC2)c1` (configuration not stated) the growth was 119% (inactive).
For `O=C(Nc1ccc([N+](=O)[O-])cc1)C(Cl)(Cl)Cl`, the growth was 113% (inactive).
For `COP(=S)(N1CC1)N1CC1`, the growth was 110% (inactive).
For `O=C(N/N=C\c1ccc(N(CCCl)CCCl)cc1)c1cccc([N+](=O)[O-])c1`, the growth was 99.2% (inactive).
In the case of `CC(=O)OC[C@]1(C)C=C2C(=O)[C@](C)(O)C3(CC3)C(C)=C2[C@H]1O`, the growth is reported as -15.3% (active).
With `CS(=O)(=O)CCN1CC2CCCC(C2)C1` the growth was 96.4% (inactive).
`CCOC(=O)[C@@H](C)C[C@H](Cc1ccccc1)NC(=O)c1csc([C@@H](C[C@H](C(C)C)N(C)C(=O)[C@@H](NC(=O)[C@H]2C[C@H](O)CCN2C)C(C)C)OC(C)=O)n1` was tested, and the growth was 38.4% (inactive).
`CNCc1cccnc1` was tested, and the growth was 113% (inactive).
For `Cn1cc(C=O)c2nccnc21`, the growth was 94.8% (inactive).
In the case of `Cc1cc(N(CCCl)CCCl)ccc1C=Nc1ccccc1-c1ccccc1`, the growth is reported as 88.2% (inactive).
`CNC(=O)Oc1ccc2c(c1)OCO2` was tested, and the growth was 101% (inactive).
With `COc1ccc(N(CC(=O)NCCC[Te]c2ccccc2)C(=O)CCSC2=C(C)C(=O)c3ccccc3C2=O)cc1` the growth was 8.99% (active).
In the case of `Cn1cccc1C1CC(=O)N(CCC[Se]C#N)C1=O` (configuration not stated), the growth is reported as -69.5% (active).
For `CC1(C)[C@H](O)[C@H](F)C[C@@]2(C)Oc3ccc(C(=O)Nc4ccc5c(c4)NC(=O)C54CCN(CCCCC#N)CC4)cc3C[C@H]12`, the growth was 59.1% (inactive).
For `CCOC(=O)[C@@H](C)C[C@H](Cc1ccccc1)NC(=O)c1nc([C@@H](C[C@H](C(C)C)N(C)C(=O)[C@@H](NC(=O)[C@H]2CCCCN2C)C(C)C)OC(C)=O)sc1CCOCc1ccccc1`, the growth was -6.54% (active).
`C[C@]12CCc3sc(-c4cccc(F)c4)nc3C1=CC[C@@H]1[C@@H]2CC[C@]2(C)C(=O)CC[C@@H]12` was tested, and the growth was 24% (inactive).
With `COC(=O)[C@H](C[C@H](Cc1ccccc1)NC(=O)c1csc([C@@H](C[C@H](C(C)C)N(C)C(=O)[C@@H](NC(=O)[C@H]2CCCCN2C)C(C)C)OC(C)=O)n1)NC(=O)OCc1ccccc1` the growth was 44.2% [8.5 µM] (inactive).
For `C[C@]12CC[C@H]3[C@@H](C[C@@H]4SC(Nc5ccccc5)=N[C@@]45CC(O)CC[C@]35C)[C@@H]1CCC2O` (some centres not stated), the growth was 65% (inactive).
